# Reference: PubChem BioAssay (EPA / NIEHS)
# Inconclusive results are not listed. Calls of active or inactive are those of the source. How the source made its calls: active means hit-call score of the fitted dose curve at least 0.9, where 1 is the maximum; inconclusive means response in the unintended direction; inactive means score below 0.9.
# Assays:
# [1] = biological target: human CYP2C9, CYP2C9 (gene 1559) (UniProt P11712); assay: NVS_ADME_hCYP2C9: NovaScreen (NVS) CYP450-related Enzyme Activity (ADME) Assay for human CYP2C9 (AID 2283108)
# Method in brief: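 Fluorescence readout of CYP2C9 activity (SF9-expressed human enzyme) at 0.75 h. The primary screen used 10 uM in duplicate, with concentration-response follow-up for actives; acetonitrile was the negative control.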
# [2] = biological target: human Esterase Plasma (ES), BCHE (gene 590) (UniProt P06276); assay: NVS_ENZ_hES: NovaScreen (NVS) Enzymatic Assay for human Esterase Plasma (ES) (AID 2283157)
# Method in brief: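 Chemicals were added to plasma-extracted human enzyme in a cell-free format, and activity was read colorimetrically after 0.25 hour. Activity loss was referenced to DMSO; concentration-response top dose was 50 uM.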
# [3] = biological target: human Vascular Endothelial Growth Factor Receptor 1 (VEGFR1), FLT1 (gene 2321) (UniProt P17948); assay: NVS_ENZ_hVEGFR1: NovaScreen (NVS) Enzymatic Assay for human Vascular Endothelial Growth Factor Receptor 1 (VEGFR1) (AID 2283226)
# Method in brief: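 Cell-free assay of recombinant human VEGFR1 kinase with substrate, measured 1 h after dosing; fluorescence with electrophoretic mobility-shift separation of substrate and product, referenced to DMSO; primary screen at 25 uM in duplicate, actives then run in concentration series.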
# [4] = biological target: human Adenosine A2a Receptor (AdoRA2a), ADORA2A (gene 135) (UniProt P29274); assay: NVS_GPCR_hAdoRA2a: NovaScreen (NVS) G Protein-Coupled Receptor Assay for human Adenosine A2a Receptor (AdoRA2a) (AID 2283256)
# Method in brief: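 Radioligand displacement on HEK293-derived membrane protein, cell-free; filter-based scintillation counting 1.5 hours after dosing, loss of signal vs DMSO. Single-point duplicate screen at 25 uM, actives retested in concentration series.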
# [5] = biological target: Muscarinic acetylcholine receptor M2 (Homo sapiens) (UniProt P08172); assay: NVS_GPCR_hM2: NovaScreen (NVS) G Protein-Coupled Receptor Assay for human Muscarinic, M2 Receptor (AID 2283273)
# Method in brief: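 CHO membrane prep, radioligand + test compound, 1 h; filtration, scintillation count. Screen 25 uM duplicate → conc. series for actives. Readout: decrease in binding vs DMSO control.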
# [6] = biological target: human Neurokinin, NK2 Receptor, TACR2 (gene 6865) (UniProt P21452); assay: NVS_GPCR_hNK2: NovaScreen (NVS) G Protein-Coupled Receptor Assay for human Neurokinin, NK2 Receptor (AID 2283278);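 further: actives reduce bound radioligand signal relative to DMSO baseline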
# Method in brief: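 Test chemicals displace a radioligand from receptor prepared from CHO cells in a cell-free format, read after 4 hours by scintillation counting on filters. Screening starts at 25 uM in duplicate, and active chemicals then go to concentration series.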
# [7] = biological target: guinea pig Opioid, Kappa 1 Receptor (OpiateK), OPRK1 (gene 100135587) (UniProt P41144); assay: NVS_GPCR_gOpiateK: NovaScreen (NVS) G Protein-Coupled Receptor Assay for guinea pig Opioid, Kappa 1 Receptor (OpiateK) (AID 2283252);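 further: radioligand displacement from kappa opioid receptor in guinea pig cerebellar membranes; active means reduced radioligand binding relative to DMSO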
# Method in brief: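 Signal is scintillation counts of filter-trapped radioligand bound to guinea pig cerebellar membrane receptor, measured 2 hours post-dosing. Activity is loss of binding versus DMSO, first at 25 uM in duplicate, then as concentration series for actives.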
# [8] = biological target: human Phosphoinositide 3-kinase alpha (PI3Ka), PIK3CA (gene 5290) (UniProt P42336); assay: NVS_ENZ_hPI3Ka: NovaScreen (NVS) Enzymatic Assay for human Phosphoinositide 3-kinase alpha (PI3Ka) (AID 2283196)
# Method in brief: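 Duplicate single-point screen (25 uM), then singleton dose-response (max 50 uM) for compounds meeting the threshold. Cell-free kinase reaction, 1 h; fluorescent mobility-shift readout.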
# [9] = biological target: human Adenosine A1 Receptor (AdoRA1), ADORA1 (gene 134) (UniProt P30542); assay: NVS_GPCR_hAdoRA1: NovaScreen (NVS) G Protein-Coupled Receptor Assay for human Adenosine A1 Receptor (AdoRA1) (AID 2283254)
# Method in brief: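 Each chemical is first tested twice at 25 uM, actives later in dilution series, against a radioligand bound to human cortex membranes; after 1 h, filter-retained counts are compared with DMSO controls, lower signal indicating displacement.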
# Sequence of human Vascular Endothelial Growth Factor Receptor 1 (VEGFR1), FLT1 (gene 2321) (P17948 whole entry, looked up): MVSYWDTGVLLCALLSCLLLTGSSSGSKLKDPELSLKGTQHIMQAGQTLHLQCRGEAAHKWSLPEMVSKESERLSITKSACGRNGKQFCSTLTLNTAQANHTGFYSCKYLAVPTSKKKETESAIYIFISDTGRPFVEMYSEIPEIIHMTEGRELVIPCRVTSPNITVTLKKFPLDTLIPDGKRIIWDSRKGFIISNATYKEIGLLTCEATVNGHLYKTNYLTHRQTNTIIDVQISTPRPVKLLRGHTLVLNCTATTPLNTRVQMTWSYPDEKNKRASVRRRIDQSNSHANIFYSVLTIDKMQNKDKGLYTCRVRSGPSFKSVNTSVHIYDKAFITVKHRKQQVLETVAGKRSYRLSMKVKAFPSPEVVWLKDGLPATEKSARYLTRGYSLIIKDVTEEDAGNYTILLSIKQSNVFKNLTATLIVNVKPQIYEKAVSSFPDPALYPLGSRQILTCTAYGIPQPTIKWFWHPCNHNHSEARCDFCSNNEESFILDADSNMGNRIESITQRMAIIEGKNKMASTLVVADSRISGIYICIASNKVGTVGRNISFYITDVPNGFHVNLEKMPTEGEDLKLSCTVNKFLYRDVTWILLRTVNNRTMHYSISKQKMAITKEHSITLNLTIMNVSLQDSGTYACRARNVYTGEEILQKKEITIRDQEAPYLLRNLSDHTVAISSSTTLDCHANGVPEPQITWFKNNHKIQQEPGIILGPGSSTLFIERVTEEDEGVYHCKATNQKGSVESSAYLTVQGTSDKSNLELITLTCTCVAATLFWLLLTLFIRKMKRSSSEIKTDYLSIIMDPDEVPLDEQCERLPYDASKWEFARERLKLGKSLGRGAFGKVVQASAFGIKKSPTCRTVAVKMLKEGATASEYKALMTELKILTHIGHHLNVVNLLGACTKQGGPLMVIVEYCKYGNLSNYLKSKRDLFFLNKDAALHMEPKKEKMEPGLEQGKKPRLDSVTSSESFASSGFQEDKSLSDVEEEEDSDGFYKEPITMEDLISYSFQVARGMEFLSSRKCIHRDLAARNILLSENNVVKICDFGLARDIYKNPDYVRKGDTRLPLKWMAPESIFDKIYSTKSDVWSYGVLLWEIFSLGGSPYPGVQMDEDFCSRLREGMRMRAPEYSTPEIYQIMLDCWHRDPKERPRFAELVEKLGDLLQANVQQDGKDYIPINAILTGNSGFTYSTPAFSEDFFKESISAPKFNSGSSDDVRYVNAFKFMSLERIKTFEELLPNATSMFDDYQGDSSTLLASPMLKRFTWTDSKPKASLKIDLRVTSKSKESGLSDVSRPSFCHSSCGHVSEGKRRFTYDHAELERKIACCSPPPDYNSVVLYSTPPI
# Sequence of Muscarinic acetylcholine receptor M2 (Homo sapiens) (P08172 whole entry, looked up): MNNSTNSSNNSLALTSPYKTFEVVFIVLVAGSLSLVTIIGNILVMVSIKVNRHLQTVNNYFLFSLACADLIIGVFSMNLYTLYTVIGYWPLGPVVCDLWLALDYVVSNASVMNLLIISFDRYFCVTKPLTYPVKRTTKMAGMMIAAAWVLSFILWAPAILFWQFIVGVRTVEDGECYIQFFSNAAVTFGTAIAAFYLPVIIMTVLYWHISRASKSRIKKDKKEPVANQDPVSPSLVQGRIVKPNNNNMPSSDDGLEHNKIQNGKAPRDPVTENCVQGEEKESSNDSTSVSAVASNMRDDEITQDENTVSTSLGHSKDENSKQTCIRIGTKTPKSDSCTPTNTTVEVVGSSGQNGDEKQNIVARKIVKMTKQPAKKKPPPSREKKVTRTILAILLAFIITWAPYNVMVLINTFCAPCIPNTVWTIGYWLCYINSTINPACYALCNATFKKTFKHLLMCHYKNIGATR
# Sequence of human Adenosine A1 Receptor (AdoRA1), ADORA1 (gene 134) (P30542 whole entry, looked up): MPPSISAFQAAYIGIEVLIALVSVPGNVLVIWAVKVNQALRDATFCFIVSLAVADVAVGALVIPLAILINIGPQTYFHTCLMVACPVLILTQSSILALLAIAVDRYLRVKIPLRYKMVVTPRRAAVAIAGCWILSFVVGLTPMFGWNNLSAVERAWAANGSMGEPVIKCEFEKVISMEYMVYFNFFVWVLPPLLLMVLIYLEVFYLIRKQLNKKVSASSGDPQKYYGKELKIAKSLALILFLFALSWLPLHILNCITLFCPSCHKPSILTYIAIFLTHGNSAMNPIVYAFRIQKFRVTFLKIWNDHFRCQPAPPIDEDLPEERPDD
# Sequence of human CYP2C9, CYP2C9 (gene 1559) (P11712 whole entry, looked up): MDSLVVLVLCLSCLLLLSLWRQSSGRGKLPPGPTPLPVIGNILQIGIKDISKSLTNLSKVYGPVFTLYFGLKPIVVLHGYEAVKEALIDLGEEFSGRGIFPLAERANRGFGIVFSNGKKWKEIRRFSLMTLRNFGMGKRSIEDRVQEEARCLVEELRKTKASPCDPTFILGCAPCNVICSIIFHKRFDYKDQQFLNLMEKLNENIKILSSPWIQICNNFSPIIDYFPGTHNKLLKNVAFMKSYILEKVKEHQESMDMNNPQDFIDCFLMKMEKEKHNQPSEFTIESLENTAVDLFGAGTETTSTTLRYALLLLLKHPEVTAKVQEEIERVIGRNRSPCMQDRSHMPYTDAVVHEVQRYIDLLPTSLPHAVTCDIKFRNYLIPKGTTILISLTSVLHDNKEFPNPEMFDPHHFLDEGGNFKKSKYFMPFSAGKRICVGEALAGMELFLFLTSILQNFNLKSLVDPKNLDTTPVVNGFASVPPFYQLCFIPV
# Sequence of human Neurokinin, NK2 Receptor, TACR2 (gene 6865) (P21452 whole entry, looked up): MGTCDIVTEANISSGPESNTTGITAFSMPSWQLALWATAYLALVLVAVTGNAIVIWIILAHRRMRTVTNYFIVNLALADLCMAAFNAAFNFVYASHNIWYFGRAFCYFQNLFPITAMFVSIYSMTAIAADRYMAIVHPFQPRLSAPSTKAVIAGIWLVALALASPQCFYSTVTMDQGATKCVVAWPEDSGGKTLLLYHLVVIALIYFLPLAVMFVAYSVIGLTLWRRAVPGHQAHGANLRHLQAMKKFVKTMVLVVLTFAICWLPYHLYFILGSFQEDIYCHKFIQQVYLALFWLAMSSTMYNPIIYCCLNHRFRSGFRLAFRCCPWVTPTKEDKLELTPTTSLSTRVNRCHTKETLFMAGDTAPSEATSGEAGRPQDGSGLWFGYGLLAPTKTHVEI
# Sequence of guinea pig Opioid, Kappa 1 Receptor (OpiateK), OPRK1 (gene 100135587) (P41144 whole entry, looked up): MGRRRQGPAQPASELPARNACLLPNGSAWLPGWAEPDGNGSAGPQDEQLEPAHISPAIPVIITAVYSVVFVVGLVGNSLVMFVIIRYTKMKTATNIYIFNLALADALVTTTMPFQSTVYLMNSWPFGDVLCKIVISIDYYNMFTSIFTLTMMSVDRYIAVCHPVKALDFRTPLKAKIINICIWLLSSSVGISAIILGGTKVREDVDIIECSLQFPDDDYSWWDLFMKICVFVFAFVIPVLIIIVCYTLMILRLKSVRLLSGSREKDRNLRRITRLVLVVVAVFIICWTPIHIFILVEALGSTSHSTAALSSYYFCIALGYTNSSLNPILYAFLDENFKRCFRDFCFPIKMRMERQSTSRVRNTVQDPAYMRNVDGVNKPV
# Sequence of human Phosphoinositide 3-kinase alpha (PI3Ka), PIK3CA (gene 5290) (P42336 whole entry, looked up): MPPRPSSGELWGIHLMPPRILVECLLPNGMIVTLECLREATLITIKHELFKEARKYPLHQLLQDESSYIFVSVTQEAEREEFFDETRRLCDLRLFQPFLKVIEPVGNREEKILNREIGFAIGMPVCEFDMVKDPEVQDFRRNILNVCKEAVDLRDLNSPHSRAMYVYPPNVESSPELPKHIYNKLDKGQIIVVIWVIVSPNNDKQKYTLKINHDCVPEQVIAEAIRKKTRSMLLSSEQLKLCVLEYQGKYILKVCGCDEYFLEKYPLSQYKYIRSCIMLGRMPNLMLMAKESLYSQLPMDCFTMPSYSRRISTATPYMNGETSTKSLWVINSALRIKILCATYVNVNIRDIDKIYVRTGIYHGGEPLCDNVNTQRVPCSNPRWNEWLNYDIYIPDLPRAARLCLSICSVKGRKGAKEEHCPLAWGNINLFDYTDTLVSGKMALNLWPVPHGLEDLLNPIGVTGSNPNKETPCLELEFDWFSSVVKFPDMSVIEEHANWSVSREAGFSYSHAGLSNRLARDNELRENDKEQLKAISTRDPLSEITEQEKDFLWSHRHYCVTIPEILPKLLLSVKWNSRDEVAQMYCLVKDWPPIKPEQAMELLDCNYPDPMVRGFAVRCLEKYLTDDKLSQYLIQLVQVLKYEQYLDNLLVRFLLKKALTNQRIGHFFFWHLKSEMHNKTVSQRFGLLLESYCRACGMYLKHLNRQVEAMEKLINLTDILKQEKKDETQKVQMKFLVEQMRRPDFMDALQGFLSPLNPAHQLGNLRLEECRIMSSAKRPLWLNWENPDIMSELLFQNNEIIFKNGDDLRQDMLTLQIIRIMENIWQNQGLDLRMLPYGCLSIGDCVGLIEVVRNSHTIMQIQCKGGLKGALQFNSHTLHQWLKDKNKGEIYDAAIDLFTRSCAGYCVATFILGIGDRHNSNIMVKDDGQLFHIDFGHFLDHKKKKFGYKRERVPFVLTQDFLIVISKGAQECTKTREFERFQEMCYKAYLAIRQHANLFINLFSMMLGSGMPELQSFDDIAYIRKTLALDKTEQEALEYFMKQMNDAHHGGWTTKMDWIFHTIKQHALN
# Sequence of human Adenosine A2a Receptor (AdoRA2a), ADORA2A (gene 135) (P29274 whole entry, looked up): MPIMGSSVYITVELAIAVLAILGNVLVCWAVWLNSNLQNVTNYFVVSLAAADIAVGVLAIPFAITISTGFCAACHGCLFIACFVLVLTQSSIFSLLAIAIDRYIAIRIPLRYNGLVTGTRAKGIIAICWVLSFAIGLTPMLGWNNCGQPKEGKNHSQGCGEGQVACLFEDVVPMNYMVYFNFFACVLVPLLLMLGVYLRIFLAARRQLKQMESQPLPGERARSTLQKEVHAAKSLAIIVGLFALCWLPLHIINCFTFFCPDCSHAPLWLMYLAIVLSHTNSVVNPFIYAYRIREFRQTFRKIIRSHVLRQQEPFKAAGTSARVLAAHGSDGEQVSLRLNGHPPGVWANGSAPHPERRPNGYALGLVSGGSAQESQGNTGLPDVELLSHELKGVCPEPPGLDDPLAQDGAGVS
structure (smiles),measurement,setting,value
CC(C)(c1cc(Br)c(OCCO)c(Br)c1)c1cc(Br)c(OCCO)c(Br)c1,AC50,[1],0.879 µM (active)
C/C=C\C/C=C/CCCCCCCCOC(C)=O,AC50,[1],3.9 µM (active)
c1ccc2c(c1)ccc1ncccc12,AC50,[2],20.2 µM (active)
CCCCCCCCCCCCCCCC[N+](C)(C)CC,outcome,[3],inactive
same,AC50,[4],44.2 µM (active)
same,AC50,[5],0.395 µM (active)
same,AC50,[6],1.78 µM (active)
CNC(=S)N(C)C,outcome,[3],inactive
C#CC1(O)CC[C@H]2[C@@H]3CCC4=CCCC[C@@H]4[C@H]3CC[C@@]21C (stereo not given in full),outcome,[7],inactive
CCCOC(=O)CCCCC(=O)OCCC,AC50,[8],2 µM (active)
same,AC50,[3],42.3 µM (active)
Cn1c(=O)[nH]c2ncn(C)c2c1=O,AC50,[9],25 µM (active)
O=C(Nc1ccccc1SSc1ccccc1NC(=O)c1ccccc1)c1ccccc1,AC50,[9],25 µM (active)
CC(C)c1ccc(C=O)cc1,outcome,[5],inactive
O=C(Cl)c1cc(C(=O)Cl)cc(C(=O)Cl)c1,AC50,[6],15 µM (active)
